# Source: the supplement of paper PMC6555819
# System: VDR homodimer (NR concentration 270 nM)
# Assay: PBM binding z-score (relative to random genomic background probes); higher = stronger binding; sequences stand for … in GC…GCGATTGACAGCGTAGAATGAAGG
# Outline: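 Binding buffer was PBS pH 7.4 with 2% milk, 0.02% Triton X-100, 1 mM DTT, 0.2 mg/mL BSA and 0.4 mg/ml salmon testes DNA. In it, ligand-free nuclear receptor dimers were incubated 1 h on custom Agilent 4×180K protein-binding microarrays carrying double-stranded probes. Antibodies against each partner (one per run) detected binding, and z-scores were calculated against random background probes after regression normalization of scanned fluorescence.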
row,Sequence,PBM binding z-score
1,GGAAAGAGGGCATTCGAGTTGATAGCATGGCGAT,2.71
2,CCTACTGGGCCAAGAAAGGTCATTGATTCAGTGA,2.23
3,GCAGACAGTTGAAACGCAGGTAACTCAGGGTGGC,-0.832
4,CCGACTGGGGCAAAGCTTACCATACTCAGTACGA,-0.448
5,TAGCCTAGGTCAGATCGGGCCAATATACGCTATA,-0.261
6,CGTCCGAGGTCAGCAGGTCAGTGAAAGCGACGTG,2.44
7,ATCTCTAGGTAAAAGCTCAGTGAATCCCGAGGAT,-0.497
8,GGAACGAGGGCAAGTTGATACCAGAGTTTGATGG,2.05
9,AGAATGAGGTTATTAAGTTCAGGGAATTGCGGTC,6.33
10,GCTAGTTGGTTAGTAAAAGGTCACACACCGGTCG,1.85
11,AATACAGTGTCACTAGGCCAGAGTAGGTACGAAT,0.0225
12,GGAACGAGGGCAAGTTGCTAGCAGAGTTTGATGG,1.44
13,ATACCAAGGTGATCGTGAGGTCGTGGATACTAAC,1.78
14,TGTCAAAGTTCAAATGTAACGTAAGTATCCACAC,4.11
15,CCTACTGGGCCAAGGTCATTGTTCAGTCAAAGCA,3.17
16,TCGAGTAGGTTAGTCGGGGCATTTAGCCAACATA,0.418
17,CCGAGTAGGTTATGGGGCTTTCAGGCAACGGTGA,0.00532
18,AGAACGAGGGCACGCTGAGTTGATAGGAGAGTAG,1.76
19,CCGACTGGGGCAAAGGTTACCATTCTCAGTACGA,-0.419
20,CCTTACGGGTCACTGACAGATTATAGCATTTGGA,0.842

row,Sequence,PBM binding z-score
1,CGTCCAAGGTGAAAGGTCAGTGAAGAGATGACGG,1.08
2,ACAGAAAGGTGAGTGAAGGTAACTCAGCTGGACG,-0.509
3,TGTCAAAGTTCAAAGGTAACGGAAGTATCCACAC,4.06
4,ACCGAAAGGTCGAGGTGAGTATAGAGAAAGGGAA,0.402
5,ATCTCTCGGTAAGACTCAGTTCAGTGAAGAACGC,2.06
6,CCTTACGGGTCAAGATTATAGCACGGGTGGTACG,0.658
7,ATCTCTAGGTAACCAAGTTAAGTGAATGCCGAAC,-0.108
8,GATACAGGCTCAAGGCCAGAGTACGCGTATTGAT,-0.14
9,GCAAGCAGGCCATTTGGGTCACTCAATGACGGGC,0.402
10,AGAATGAGGTTATACGTCGATCAGGGAAGAAAGT,0.866
11,TATACAGGTTCAAAGGCCAGAGTACGAATGTCGA,4.75
12,ACTAGCAGGCGAAGTTTGGGTCACTCAAACAAAG,-0.246
13,ATTTCTAGGTAAGACTCAGTTCAGTGAAGAACGC,2
14,GCTATTGGTTGAAAGGGCAACCGAATGATTCTCG,0.0908
15,CGAACTAGGTCATCCTGGACAGTGAATACATTGA,1.5
16,ATATCTAGGTTAAGGGTCATTCAGGTTGGTTCGC,4.63
17,ATATGTTGGTTAAGGGTCATTCAGGTTGGTTCGC,4.89
18,CAAACTAGGTCAACGGTCAAAGTCGAGCCAACCA,1
19,TCTGATAGGTCAACGATGGTCAGCTAATCTGCTA,-0.032
20,AGTATGAGGTTATACGTAGATCAGGGAAGAAAGT,0.823
